Assay outcomes (PubChem)
IL1B secr inh: qHTS for Inhibitors of Inflammasome Signaling: IL-1-beta AlphaLISA Primary Screen | activity change, % at 57.5 µM | AID 743279, 2014 | THP-1 LPS/ATP IL-1B secretion, AlphaLISA, 16 h; active compounds read low | 360,000 tested, 4.7% active; in the data active means activity change below about -50%; inconclusive means mostly about -30% to -49%; further: on the % scale 0 is the no-effect control and ±100 the full control effect
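THP-1 cells pretreated 1 hr with compounds (up to 57.5 uM final), then stimulated with LPS (250 ng/mL final) plus ATP (1.25 mM final); secreted IL-1B measured by AlphaLISA after 16 hr, decreased signal indicating inhibition.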
TDP1 cell CPT: qHTS for Inhibitors of human tyrosyl-DNA phosphodiesterase 1 (TDP1): qHTS in cells in presence of CPT. chicken DT40 Tdp1-/-;hTDP1 cells + 20 nM CPT, ATP luminescence, 48 h. Potency, µM (titrated, usually from 46.2 µM), for inactives: top-dose activity change, negative = growth inhibition, usual class: inhibitors. 420,000 tested, 12% active. AID 686979, 2013; further: potency means the concentration at half of the fitted maximal effect; on the % scale 0 is the no-effect control and ±100 the full control effect; nearly all actives have a fitted effect of over 55% in size
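Chicken DT40 Tdp1-/- cells complemented with human TDP1, 400 cells/well, exposed to compounds plus 20 nM camptothecin for at least 48 h at 37 C; viability read as ATP content by CellTiter-Glo luminescence.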
TGFb SMAD3 inh: qHTS for Inhibitors of TGF-b. HepG2 CAGA-GFP TGF-b/SMAD3 reporter, GFP fluorescence, 18 h; TGF-beta stimulated, 500 pg/mL final. Potency, µM (doses to about 46.1 µM), without a hit: top-dose activity, negative = inhibition, most hits filed as inhibitors. 410,000 tested, 1.2% active; further: potency means the concentration at half of the fitted maximal effect; on the % scale 0 is the no-effect control and ±100 the full control effect; nearly all actives have a fitted effect of over 65% in size
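Read-out: total well GFP (ex488/em500-530) summed from mean per-cell fluorescence. Cells: HEPG2 CAGA-GFP, 1% FBS DMEM, 18 h at 37 degrees C with 500 pg/mL final TGF-beta. Unstimulated wells served as the full-inhibition control; stimulated DMSO wells = 0%.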
HepG2 viability: qHTS for Inhibitors of TGF-b: Cytotox Counterscreen; HepG2 CAGA-GFP viability, ATP luminescence, 18 h; Potency, µM (top dose mostly 46.1 µM), for the others: at the highest dose activity change, negative = cytotoxicity, usual class: cytotoxic; 410,000 tested, 0.76% active; AID 588856, 2011; further: potency means the concentration at half of the fitted maximal effect
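HepG2 CAGA-GFP cells (1000/well, DMEM with 1% FBS) received compound, then TGF-beta at 500 pg/mL final, and were incubated 18 hours at 37 degrees C. Viability was read by CellTiter-Glo luminescence. Media-only wells were set as complete cell-killing and DMSO as no toxicity.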
DT40 TDP1 no CPT: qHTS for Inhibitors of human tyrosyl-DNA phosphodiesterase 1 (TDP1): qHTS in cells in absence of CPT. 420,000 tested, 15% active. DT40 Tdp1-/- hTDP1 cells, no CPT, ATP luminescence, 48 h. Potency, µM (series often up to 46.2 µM), without a hit: at the highest dose activity change, negative = growth inhibition, actives largely listed as inhibitors; further: potency means the concentration at half of the fitted maximal effect; on the % scale 0 is the no-effect control and ±100 the full control effect; nearly all actives have a fitted effect of over 55% in size
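Luminescent ATP content (CellTiter-Glo) served as the growth readout. Knockout chicken DT40 cells expressing human TDP1 were exposed to compounds without camptothecin for a minimum 48 hr at 37 °C.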
TDP1 block: qHTS Assay for Inhibitors of Tyrosyl-DNA Phosphodiesterase (TDP1); recombinant TDP1, AlphaScreen DNA substrate cleavage; Potency, µM (titrated, usually from 130 µM), for inactives: top-dose activity change, negative = inhibition, most hits filed as inhibitors; 350,000 tested, 0.28% active; further: potency means the concentration at half of the fitted maximal effect; on the % scale 0 is the no-effect control and ±100 the full control effect; nearly all actives have a fitted effect of over 40% in size
Target sequence (Q9NUW8 whole entry, looked up): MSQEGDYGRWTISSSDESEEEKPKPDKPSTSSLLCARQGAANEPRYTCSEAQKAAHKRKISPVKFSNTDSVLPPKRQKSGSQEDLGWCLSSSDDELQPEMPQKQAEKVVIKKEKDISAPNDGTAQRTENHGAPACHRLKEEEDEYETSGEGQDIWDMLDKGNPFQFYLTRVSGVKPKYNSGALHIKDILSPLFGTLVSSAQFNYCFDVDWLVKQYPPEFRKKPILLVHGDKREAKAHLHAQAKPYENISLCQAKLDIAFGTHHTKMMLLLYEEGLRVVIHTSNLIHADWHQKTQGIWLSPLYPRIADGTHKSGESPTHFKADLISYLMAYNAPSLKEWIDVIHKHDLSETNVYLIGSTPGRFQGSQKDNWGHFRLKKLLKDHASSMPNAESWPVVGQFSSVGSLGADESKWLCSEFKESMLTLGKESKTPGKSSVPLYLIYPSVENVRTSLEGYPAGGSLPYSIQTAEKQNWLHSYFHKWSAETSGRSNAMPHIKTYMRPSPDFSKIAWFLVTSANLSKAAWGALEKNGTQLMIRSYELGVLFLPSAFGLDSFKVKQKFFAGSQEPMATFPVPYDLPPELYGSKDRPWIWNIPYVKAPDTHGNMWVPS
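Recombinant E. coli-expressed Tdp1 (1 nM) preincubated with compound 15 min at RT, then 5'-biotin/3'-phosphotyrosine-FITC DNA substrate (15 nM) added for 5 min. AlphaScreen beads (10 ug/ml) added, 10 min RT; tyrosine-FITC cleavage read as signal loss.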
Starred values were filed as active, the others as inactive; [ ] = dose if it differs, or a comment. Hits are enriched below; roughly 19% of the tested compounds scored in any of these assays. Unless noted, the call rests on the fitted dose curve; in most records, active means well fitted curve in the direction sought with a large enough effect; inconclusive means small, poorly fitted or top-dose-only effect, or another doubt; inactive means no such curve, though single readings can be large; an effect the other way counts as inactive or inconclusive.

Screening COc1ccc(C)cc1Nc1n[n+](-c2ccccc2)c(-c2cc([N+](=O)[O-])cc(OC)c2O)s1 returned IL1B secr inh 7, TDP1 cell CPT 21µM*, TGFb SMAD3 inh -2%, HepG2 viability 6% and DT40 TDP1 no CPT inconclusive.
Screening CCc1c(C)nc2cc(-c3cc(OC)cc(OC)c3)nn2c1N1CCCC1 returned IL1B secr inh inconclusive, TDP1 cell CPT 29µM*, TGFb SMAD3 inh inconclusive, HepG2 viability -69%, DT40 TDP1 no CPT 23µM* and TDP1 block -2%.
`COc1ccc(/C=C2\C(=O)ON=C2c2ccccc2)cc1OC` gave IL1B secr inh -98*, TDP1 cell CPT 26µM*, TGFb SMAD3 inh inconclusive, HepG2 viability -73% and DT40 TDP1 no CPT inconclusive.
For CCOC(=O)c1[nH]c(C)c(C(=O)NCCc2ccccc2)c1C the results were TDP1 cell CPT -14%, TGFb SMAD3 inh -17%, HepG2 viability -34%, DT40 TDP1 no CPT -12% and TDP1 block 9%.
For COc1ccc(C(=O)CSc2nc3ccc([N+](=O)[O-])cc3[nH]2)cc1 the results were IL1B secr inh -2, TDP1 cell CPT inconclusive, TGFb SMAD3 inh -4%, HepG2 viability 2%, DT40 TDP1 no CPT 16µM* and TDP1 block 5%.
For O=C(NC1CCS(=O)(=O)C1)/C(=C/c1ccco1)NC(=O)c1ccccc1 (stereo not drawn) the results were IL1B secr inh 4, TDP1 cell CPT -5%, TGFb SMAD3 inh 0%, HepG2 viability -2%, DT40 TDP1 no CPT 2% and TDP1 block 2%.
COc1ccccc1NC(=O)c1cc(S(=O)(=O)N2CCN(c3ccccc3Cl)CC2)ccc1F was read as TDP1 cell CPT inconclusive, TGFb SMAD3 inh 1%, HepG2 viability 3%, DT40 TDP1 no CPT -70% and TDP1 block 13%.
CCOc1ccc(S(=O)(=O)NCC(c2ccc(N(C)C)cc2)N2CCc3ccccc32)cc1 (stereo not drawn) was read as TDP1 cell CPT inconclusive, TGFb SMAD3 inh -17%, HepG2 viability -18%, DT40 TDP1 no CPT inconclusive and TDP1 block 9%.
For CC(C)C1N=C(c2ccc3c(c2)OCO3)CC(c2ccccc2O)N1 (stereo not drawn) the results were IL1B secr inh -19, TDP1 cell CPT 5.2µM*, TGFb SMAD3 inh inconclusive, HepG2 viability -65%, DT40 TDP1 no CPT 4.6µM* and TDP1 block 7%.
Screening Cc1cccc(OCCSc2nc3ccc(NC(=O)c4cccs4)cc3s2)c1 returned TDP1 cell CPT 16µM*, TGFb SMAD3 inh -14%, HepG2 viability -1%, DT40 TDP1 no CPT 12µM* and TDP1 block 3%.
`CC(C)c1ccc(NC(=O)N2CCN(c3ccc(Cl)c(Cl)c3)CC2)cc1` gave TDP1 cell CPT inconclusive, HepG2 viability -52%, DT40 TDP1 no CPT 0.92µM* and TDP1 block -1%.
Cc1ccc(NC(=O)CN(C)C(=O)Cc2ccc(Cl)c(Cl)c2)cc1 was read as IL1B secr inh -9, TDP1 cell CPT 29µM*, TGFb SMAD3 inh 7%, HepG2 viability -14%, DT40 TDP1 no CPT inconclusive and TDP1 block 5%.
Screening O=C(COc1ccccc1)N/N=C/c1ccc2c(c1)OCO2 returned IL1B secr inh -21, TDP1 cell CPT 10%, TGFb SMAD3 inh 0%, HepG2 viability 71%, DT40 TDP1 no CPT -36% and TDP1 block 4%.
COc1ccc(OC)c(NC(=O)c2cc(S(=O)(=O)NCc3ccco3)ccc2F)c1 was read as IL1B secr inh -25, TDP1 cell CPT -15%, TGFb SMAD3 inh 0%, HepG2 viability -3%, DT40 TDP1 no CPT inconclusive and TDP1 block 5%.
For O=C1C2CCCCN2C(=O)N1CCCCN1CCN(c2cccc(Cl)c2)CC1 (stereo not drawn) the results were IL1B secr inh 3, TDP1 cell CPT -26%, TGFb SMAD3 inh 9%, HepG2 viability -11%, DT40 TDP1 no CPT inconclusive and TDP1 block 6%.
CCOC1=C2[C@@H](CN(S(=O)(=O)c3ccc(C)cc3)[C@H]2c2ccccc2F)[C@H]2C(=O)N(CC)C(=O)[C@H]2C1 was read as IL1B secr inh 36, TDP1 cell CPT inconclusive, TGFb SMAD3 inh -21%, HepG2 viability -17% and DT40 TDP1 no CPT inconclusive.
`COc1ccc(-c2cn[nH]c2-c2ccc(OCc3ccc([N+](=O)[O-])cc3)cc2O)cc1` gave IL1B secr inh -56*, TDP1 cell CPT inconclusive, TGFb SMAD3 inh inconclusive, HepG2 viability -96%, DT40 TDP1 no CPT 16µM* and TDP1 block 0%.
`COc1ccc(/C=C2\C(=O)ON=C2c2cccc([N+](=O)[O-])c2)cc1` gave TDP1 block 5%.
`Cc1ccc2nc(C(C)(C)C)c(Cc3ccsc3)n2c1` gave IL1B secr inh 19, TDP1 cell CPT inconclusive, TGFb SMAD3 inh inconclusive, HepG2 viability -43% and DT40 TDP1 no CPT 18µM*.
For COc1ccc(-c2cc(C(F)(F)F)n3nc(C(=O)N4CCCCC4)cc3n2)cc1OC the results were IL1B secr inh inconclusive, TDP1 cell CPT 18µM*, TGFb SMAD3 inh -8%, HepG2 viability -3%, DT40 TDP1 no CPT 18µM* and TDP1 block -2%.
For COc1ccc(N2C(=O)CC(Sc3n[nH]c(-c4cccc(C)c4)n3)C2=O)cc1 (stereo not drawn) the results were IL1B secr inh -30, TDP1 cell CPT 0.92µM*, TGFb SMAD3 inh 34%, HepG2 viability 39%, DT40 TDP1 no CPT 3.7µM* and TDP1 block 11%.
O=S1(=O)N=C(Oc2ccc3ccccc3c2)c2ccccc21 was read as TDP1 block 2%.
`Cc1cccc(C)c1OCc1cc(=O)n2ccsc2n1` gave TDP1 cell CPT -26%, TGFb SMAD3 inh -9%, HepG2 viability 3%, DT40 TDP1 no CPT inconclusive and TDP1 block 4%.
For COc1ccc(C(CNC(=O)c2ccco2)N2CCOCC2)cc1 (stereo not drawn) the results were IL1B secr inh -4, TDP1 cell CPT -19%, TGFb SMAD3 inh -2%, HepG2 viability -13%, DT40 TDP1 no CPT 11% and TDP1 block 0%[56.1 µM].
For Cc1cccc(NC(=S)NNC(=O)c2cccc([N+](=O)[O-])c2)c1 the results were IL1B secr inh 5, TDP1 cell CPT -15%, TGFb SMAD3 inh 0%, HepG2 viability -51%, DT40 TDP1 no CPT -22% and TDP1 block 10%.
